Laboratory results published in PubChem BioAssay (NCI).
About 83,000 compounds went through this panel and 20% of them were active in at least one assay; those are over-represented in the sample as a whole.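 Interpretation: 100, growth as untreated; towards 0, rising growth inhibition; 0, no net growth; 0 to -100, cell death. Compounds scoring below 10 were considered active.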 The source made the active and inactive calls.

Tests used:
Assay in all cases: NCI-60 one-dose screen, 48 h (100 = growth as untreated, 0 = no growth, -100 = all killed)
Conditions in all cases: 10 µM unless noted
[1] = tested on: NCI-H23 lung
[2] = tested on: NCI-H226 lung
[3] = tested on: NCI-H322M lung
[4] = tested on: HOP-62 NSCLC
[5] = tested on: NCI-H460 lung
[6] = tested on: HOP-92 NSCLC
[7] = tested on: NCI-H522 lung
[8] = tested on: 786-0 renal
[9] = tested on: COLO 205 colon
[10] = tested on: A549/ATCC NSCLC

Measured: growth

O=C(O)c1cc2ccccc2s1
inactive: [1] 101% | [2] 98.2% | [3] 110% | [4] 96.9% | [5] 104% | [6] 90% | [7] 107% | [8] 106% | [9] 113%

C=CN(C(=O)N1CCN(c2cc3c(cc2F)c(=O)c(C(=O)O)cn3C2CC2)CC1)c1nc(-c2ccc(C)cc2)cs1
inactive: [1] 13.4% | [2] 35.4% | [3] 20.8% | [4] 17.9% | [10] 15.7% | [8] 22.8% | [9] 16.7%
active: [5] 9.77% | [6] -10.4% | [7] 5.65%

COc1cccc(C2C(C#N)=C(N)Oc3c2ccc2ccccc32)c1 (stereo not given)
inactive: [1] 28.4% | [2] 47.1% | [3] 41.7% | [4] 39.6% | [6] 46.5% | [8] 20.6%
active: [5] 8.32% | [7] 7.11% | [9] -41.8%

O=c1c(Cc2ccc(F)cc2)cc(-c2ccccc2)nn1C/C(=N/O)c1ccccc1
inactive: [1] 49% | [2] 57.1% | [3] 70% | [4] 62.7% | [5] 37.4% | [6] 42.6% | [7] 42.6% | [8] 69.2% | [9] 47.9%

COc1cc2ncnc(Nc3ccc(S(=O)(=O)Nc4cc(C)on4)cc3)c2cc1OCCCN1CCOCC1
inactive: [1] 100% | [2] 94% | [3] 101% | [4] 95.8% | [5] 110% | [6] 87.4% | [7] 96.8% | [10] 95.3% | [8] 107% | [9] 106%

OC1CSSC1Cn1cnc2c(Nc3ccc(F)c(Cl)c3)ncnc21 (stereo not given)
inactive: [1] 60.2% | [2] 87.9% | [3] 74.1% | [4] 93.2% | [5] 68.4% | [6] 137% | [7] 69.2% | [8] 108% | [9] 111%

Cc1cccc(C)c1NC(=O)Nc1ccccc1
inactive: [1] 88.4% | [2] 107% | [3] 80.3% | [4] 95.8% | [5] 44% | [6] 128% | [7] 49.4% | [10] 86.8% | [8] 110% | [9] 102%

O=C1NCCN1/N=C/c1c(Cl)n(Cc2ccc(Cl)cc2)c2ccccc12
inactive: [1] 98.2% | [2] 64.8% | [3] 110% | [4] 136% | [5] 41.4% | [6] 62.8% | [7] 93.9% | [10] 70% | [8] 96.5% | [9] 75.2%

C=CC(=O)Nc1ccc2ncnc(Nc3cccc(NS(=O)(=O)CCC)c3Cl)c2c1
inactive: [1] 68.9% | [2] 46.7% | [3] 15.8% | [4] 67.3% | [5] 68.6% | [6] 35.1% | [7] 17.8% | [8] 42.4% | [9] 12%

CC(C)CCc1nc2ccc(NCc3ccc(OCCN4CCC(C)CC4)cc3)cc2[nH]1
inactive: [1] 94.9% | [2] 67.4% | [3] 99.2% | [4] 83.6% | [5] 100% | [6] 53.5% | [7] 102% | [10] 99.9% | [8] 76.6% | [9] 66%

CSc1nn2c(-c3cc4cc(Br)ccc4oc3=O)ccnc2c1C#N
inactive: [1] 95.3% | [2] 99.3% | [3] 102% | [4] 97.9% | [5] 104% | [6] 105% | [7] 92.8% | [10] 107% | [8] 101% | [9] 119%

COc1ccc(/C=C2/CCc3cc4ccc(OC)cc4[o+]c32)c(O)c1
inactive: [1] 72.7% | [2] 81.5% | [3] 84.6% | [4] 95.9% | [5] 25.3% | [6] 56.1% | [7] 77.5% | [9] 84.1%
active: [8] -6.35%

CCOC(=O)/C(=C/c1ccc([N+](=O)[O-])cc1)C(=O)c1ccccc1
active: [7] -24.7% | [9] 4.21%
inactive: [1] 48% | [2] 21.3% | [3] 73.5% | [4] 76.5% | [5] 55.2% | [6] 32.4% | [10] 71.5% | [8] 17.2%

COC(=O)c1cc(-c2ccc(OC)c(OC)c2)[nH]c1N/N=C/c1c(Cl)cccc1Cl
active: [4] -7.06% | [8] 8.47%
inactive: [1] 40.7% | [2] 62.4% | [3] 55.1% | [5] 14.6% | [6] 52.7% | [7] 13.7% | [9] 28%

Cn1cc(-c2nc(-c3c[nH]c4c(Cl)nccc34)cs2)c2ccccc21
inactive: [1] 98.6% | [2] 103% | [3] 99.4% | [4] 92.5% | [5] 95.5% | [6] 80.4% | [7] 85.5% | [10] 66.7% | [8] 87.4% | [9] 102%

COC(=O)c1nc(-c2ccccc2)oc1S(=O)(=O)NCC(c1ccc(Cl)cc1)N1CCCCC1 (stereo not given)
inactive: [1] 84.4% | [2] 88.5% | [3] 97.2% | [4] 90.9% | [5] 85.6% | [6] 48.8% | [7] 25.6% | [8] 59.8% | [9] 72.1%

Cc1ccc(S(=O)(=O)c2nc(-c3ccccc3)oc2S(C)=O)cc1 (stereo not given)
active: [6] -51.8% | [7] -74.5% | [8] -64.5% | [9] -79.3%
inactive: [1] 63.6% | [2] 62.6% | [3] 79.9% | [4] 78.5% | [5] 73.1% | [10] 69.8%

C#CC(F)(F)[C@]1(O)CCC2C3CCC4=CC(=O)CCC4=C3[C@@H](c3ccc(N(C)C)cc3)C[C@@]21C (stereo not given in full)
inactive: [1] 96.5% | [2] 98.5% | [3] 92.8% | [4] 90.6% | [5] 93.4% | [6] 67.8% | [7] 64.7% | [8] 69% | [9] 101%

O=c1ccc2nc(-c3ccccc3)nn(-c3ccccn3)c-2c1
inactive: [1] 90.8% | [2] 91.9% | [3] 102% | [4] 95.9% | [5] 106% | [6] 55.8% | [10] 103% | [8] 63.5%
active: [7] -59.7% | [9] -68.8%

CN(C)c1ccc(Cc2cc(-c3ccccc3)nn(C/C(=N/O)c3ccccc3)c2=O)cc1
inactive: [1] 57.4% | [2] 60.5% | [3] 80.4% | [4] 75.1% | [5] 42.6% | [6] 55.9% | [7] 41.2% | [8] 75.4% | [9] 58.4%

c1ccc2[nH]c(-c3ccc(-c4nccc5c4[nH]c4ccccc45)cc3)nc2c1
inactive: [1] 69.1% | [2] 77.4% | [3] 58.7% | [4] 86.1% | [5] 42.9% | [6] 92.4% | [7] 27.3% | [10] 45.7% | [9] 44.9%
active: [8] 2.97%

O=C(O)COc1ccc(F)cc1
inactive: [1] 96.8% | [2] 105% | [3] 99.6% | [4] 98.7% | [5] 113% | [6] 102% | [7] 93.8% | [10] 99.6% | [8] 102% | [9] 116%

Cc1nc2ccccc2c(/C=C/c2ccc(Cl)cc2)c1C(=O)/C=C/c1ccccc1
active: [4] -36.7% | [5] -33% | [7] -13.3% | [8] 7.29% | [9] -5.72%
inactive: [1] 22.2% | [2] 40.2% | [3] 41.2% | [6] 41.4%

O=C(NC1CCCCCC1)c1ccc2c(=O)n3c(nc2c1)CCCCC3
inactive: [1] 97.7% | [2] 106% | [3] 90.7% | [4] 99.2% | [5] 101% | [6] 84.6% | [7] 103% | [8] 106% | [9] 102%

O=C1c2ccccc2C(=O)c2cc(Cn3c[n+](Cc4ccc5ccccc5c4)c4ccccc43)ccc21
inactive: [1] 56.5% | [2] 63.9% | [3] 75.4% | [4] 76.2% | [5] 63.4% | [6] 15.6% | [7] 34.1% | [8] 61.2% | [9] 24.4%

O=C(CSc1nc(-c2ccccc2)cn1-c1ccc(Cl)cc1)c1ccc([N+](=O)[O-])cc1
inactive: [1] 78.5% | [2] 84.7% | [3] 89% | [4] 96.2% | [5] 79.5% | [6] 87.5% | [7] 70.5% | [10] 86.8% | [8] 90.3% | [9] 96.1%

COc1nc2ccccc2cc1/C=[N+](\[O-])c1ccccc1
inactive: [1] 75.4% | [2] 69.5% | [3] 86.5% | [4] 80.4% | [5] 99.6% | [6] 64.4% | [7] 82.7% | [10] 94.8% | [8] 102% | [9] 108%

O=C1/C(=C/c2cccc(Br)c2)COc2ccc(O)c(O)c21
active: [4] -30.8% | [5] 5.86% | [6] -41.1% | [7] -67.6% | [8] -86.9% | [9] 6.56%
inactive: [1] 17% | [2] 83.4% | [3] 25.7%

CN1CC(c2ccccc2)C(C(=O)c2ccc(Br)cc2)C12C(=O)Nc1ccccc12 (stereo not given)
inactive: [1] 96.2% | [2] 90.5% | [3] 103% | [4] 94.8% | [5] 99.4% | [6] 86.3% | [7] 83% | [8] 97.8% | [9] 112%
